Results on 37 molecules are retold here after paper PMC5540273 (PLoS ONE, 2017).

Molecules are shown by their SMILES.
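Note: KINOMEscan kinase panel screen.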

In the test the test system is RIPK1. The following applies: concentration: 1 μM,replicates: in singlicate; n = 1.
Take `Cn1ccc2ncnc(Oc3ccc(NC(=O)Nc4ccnc(C(F)(F)F)c4)c(Cl)c3)c21`: the “%Inh” value worked out at 0%.

Regarding `Cc1ccc(CC(=O)N2CCc3cc(-c4cn(C)c5ncnc(N)c45)ccc32)cc1` [GSK2634758], the “%Inh” value was 100%. The value for `CS(=O)(=O)c1cccc(CNc2nc(Nc3ccc4c(c3)[C@@H]3C[C@@H]4CNC3=O)ncc2C(F)(F)F)c1` was 0%; that for `CNC(=O)c1ccccc1Nc1nc(Nc2cccc(CS(C)(=O)=O)c2)ncc1C.O=CO` [GSK1520489] was 21%; that for `Cn1ccc2ncnc(Oc3ccc(NC(=O)Nc4cccc(C(F)(F)F)c4)c(Cl)c3)c21` was 6%.

Take `CN1CCN(CCNc2nc3cc(Oc4ccc(NC(=O)Nc5cc(C(F)(F)F)ccc5F)cc4)ccc3[nH]2)CC1.Cl.Cl` [GW768504]: the “%Inh” value is on record as 2%. The value for `O=C(NCC1CC1)c1ccc(-c2cc(C(=O)NC3CC3)ccc2F)cc1` [GW810445] was 0%; that for `N#Cc1cccc(C(=O)NC2CCN(c3ccnc(Nc4ccc(F)cc4)n3)C2)c1` (stereo not shown) [GSK1379708] was 0%; that for `FC(F)(F)c1cc(Br)cc(Nc2nccc(-c3cnn4ncccc34)n2)c1` [GW810578] was 4%.

Consider `Cc1ccn2nc(-c3ccc(F)cc3)c(-c3ccncc3)c2c1.Cl` [GW457859], for which the “%Inh” value came out at 1%. The value for `C[C@@H](Oc1cc(-n2cnc3cc(-c4cnn(C)c4)ccc32)sc1C(N)=O)c1ccccc1Cl` [GSK580432] was 39%; that for `Cn1ccc2ncnc(Oc3ccc(NC(=O)Nc4cncc(C(F)(F)F)c4)c(Cl)c3)c21` was 0%. The same measure for `CS(=O)(=O)Nc1ccc(-c2ccnc3[nH]ccc23)cc1` [GSK993273]: 0%; for `O=C(Nc1n[nH]c2cc(-c3ccco3)ccc12)C1CC1` [SB-737447]: 13%; for `OCCn1cc(-c2cnc3nnn(Cc4ccc5ncccc5c4)c3n2)cn1`: 0%. The same measure for `Cc1ccc(Nc2ccnc(Nc3ccc4c(c3)CS(=O)(=O)C4)n2)cc1O.Cl` [GW579362]: 25%; for `Cn1ccc2ncnc(Oc3ccc(NC(=O)Nc4cccc(C(F)(F)F)c4)c(F)c3)c21`: 23%; for `CCOC(=O)N1CCC(n2cnc(-c3ccc(F)cc3)c2-c2ccnc(N)n2)CC1` [SB-219952]: 18%.

Take `CCn1c(-c2nonc2N)nc2cncc(Br)c21` [SB-738004]: the “%Inh” value was determined as 27%. The same measure for `Cl.c1ccc(Oc2ccc(Nc3ccnc4cc(-c5ccc(CN6CCNCC6)o5)ccc34)cc2)nc1` [GW567142]: 0%. The same measure for `COc1cccc(C2=C(Nc3cccc(Cl)c3)C(=O)NC2=O)c1` [SB-341556]: 0%; for `CS(=O)c1ccc(-c2coc3ccc(-c4n[nH]c(=O)o4)cc23)cc1` (stereo not shown): 0%. The value for `COC(=O)Nc1nc2cc(Oc3ccc(NC(=O)Nc4cc(C(F)(F)F)ccc4Cl)cc3)ccc2[nH]1.Cl` [GW697465] was 41%; that for `Cn1cc(-c2cccc3c(N)c(C(N)=O)nnc23)cn1` was 3%; that for `C[C@@H]1CCN(C(=O)N2CCCC2)C[C@@H]1N(C)c1ncnc2[nH]ccc12` was 0%. Consider `Cc1ccc2c(-c3ccnc(Nc4ccc(C(F)(F)F)cc4)n3)cnn2n1` [GW819776], for which the “%Inh” value came to 29%. As for `C[C@@H](Oc1cc(-n2cnc3cc(-c4ccncc4)ccc32)sc1C(N)=O)c1ccccc1Cl` [GSK479719], the “%Inh” value is 0%.

As to `CCNCC(Cc1ccccc1)NC(=O)c1cc(Br)c(-c2ccnc3[nH]ccc23)s1.Cl.Cl` (stereo not shown) [GSK1383280], the “%Inh” value was 0%. The same measure for `Cc1nnc(-c2ccc3occ(-c4ccc(S(C)=O)cc4)c3n2)o1` (stereo not shown): 0%; for `COc1cc2nccc(Nc3ccc(Oc4ccccc4)cc3)c2cc1OC.Cl` [GI261656]: 6%; for `COc1cccc(OC)c1C(=O)Nc1cccc(-c2nn3ccccc3c2-c2ccnc(Nc3cccc(F)c3)n2)c1` [GSK361065]: 17%. The same measure for `COc1cc(Nc2nccc(N3CCC(NC(=O)c4cccc(C#N)c4)C3)n2)cc(OC)c1OC` (stereo not shown) [GSK1379751]: 0%. The same measure for `O=C(Nc1cccc(C(F)(F)F)c1)c1cccc(Oc2ccc3nccn3n2)c1`: 1%; for `CC(C)c1nc(-c2cccc(NS(=O)(=O)c3ccccc3)c2)c(-c2ccnc(Nc3ccc4c(c3)CN(C)CC4)n2)s1` [GSK1649598]: 0%. On to `CN1CCN(CCCNc2nccc(-c3c(-c4ccc(F)cc4)nn4cc(C(N)=O)ccc34)n2)CC1` [GW622475], for which the “%Inh” value is listed as 10%. The value for `CC(=O)c1c(-c2ccncc2)[nH]c(-c2ccncc2)c1C` [GW493036] was 0%. The same measure for `COC(=O)c1cccc(NC(=O)NC2CCN(c3ccnc(NCc4ccc(F)cc4)n3)CC2)c1` [GSK1379860]: 0%.
